Measurements: PubChem BioAssay AID686979 (National Center for Advancing Translational Sciences (NCATS), 2013)
The campaign covered roughly 420,000 compounds. About 50,000 (12%) were called active. A call without a number means that no potency is given here. Inconclusive results (about 26%) are left out. The call rests on the fitted dose curve; in most records, active means well fitted inhibition curve with a large enough effect; inconclusive means small, poorly fitted or top-dose-only effect; inactive means flat fitted curve, though single readings scatter. Many of the other results were omitted from the sample, so actives are more common in it than they were.

assay: qHTS for Inhibitors of human tyrosyl-DNA phosphodiesterase 1 (TDP1): qHTS in cells in presence of CPT; settings: chicken DT40 Tdp1-/-;hTDP1 cells + 20 nM CPT, ATP luminescence, 48 h; series mostly up to 46.2 µM; further: nearly all actives have a fitted effect of over 55% in size
Procedure, shortened: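 Cell growth measured by CellTiter-Glo luminescence after a minimum 48 h, 37 C compound exposure with 20 nM CPT in Tdp1-knockout DT40 cells stably expressing hTDP1, seeded 400/well; qHTS titration format.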
Potency means the concentration at half of the fitted maximal effect.

**Q.** Which Potency does the source give for `CC1CCN(c2ccc3c(c2)S(=O)(=O)c2cc(C(=O)O)ccc2C3=O)CC1` here?
**A.** inactive

**Q.** Which Potency does the source give for `CCc1cccc(C)c1Nc1c(-c2ccc(N(C)C)cc2)nc2ncccn12` here?
**A.** 10.3 µM (active)

**Q.** With `CCOCCCN1C(=O)C2C(C(=O)Nc3ccc(OCC)cc3)C3C=CC2(O3)C1C(=O)NC1CCCCC1` (stereo not drawn) as the molecule, how does the Potency read?
**A.** inactive

**Q.** With `CC1CCCCC1NC(=O)c1cn(C)c2ccc(S(=O)(=O)N3CCOCC3)cc2c1=O` (stereo not drawn) as the molecule, how does the Potency read?
**A.** inactive

**Q.** Which Potency does the source give for `CC(=O)Nc1cc(C(=O)O)ccc1S(=O)(=O)c1ccc(Cl)cc1` here?
**A.** inactive

**Q.** For `Cc1ccccc1NC(=O)Cn1c(=O)n(CCCCC(=O)NCc2ccccc2Cl)c(=O)c2ccccc21`, which Potency is on record?
**A.** inactive

**Q.** Which Potency does the source give for `O=[N+]([O-])c1ccc(COc2ccccc2CN2CCOCC2)cc1` here?
**A.** 23.1 µM (active)

**Q.** Which Potency does the source give for `CC1=C(C/C=C(\C)CCCC(C)CCCC(C)CCCC(C)C)C(=O)c2ccccc2C1=O` (stereo not drawn) here?
**A.** inactive

**Q.** With `NNC(=O)c1oc2nc(-c3ccccc3)cc(-c3ccco3)c2c1N` as the molecule, how does the Potency read?
**A.** inactive

**Q.** Which Potency does the source give for `Cc1cc2ccccn2c1C(=O)c1cccc(F)c1` here?
**A.** inactive

**Q.** Which Potency does the source give for `CCn1cc(C(=O)NCCO)c(=O)c2cc(F)c(N3CCN(C)CC3)cc21` here?
**A.** inactive

**Q.** Which Potency does the source give for `CNC1(c2nnnn2-c2c(C)cccc2C)CCOC(C)(C)C1` (stereo not drawn) here?
**A.** inactive

**Q.** Which Potency does the source give for `O=C(c1cc(-c2ccc(O)cc2)on1)N1CCOCC1` here?
**A.** inactive

**Q.** For `COc1ccc(Cc2nnc(SC)[nH]c2=O)cc1`, which Potency is on record?
**A.** 12.6 µM (active)

**Q.** For `S=C(NCCc1ccccc1)N1CCn2cccc2C1c1ccncc1` (stereo not drawn), which Potency is on record?
**A.** 18.4 µM (active)

**Q.** With `CC1O[C@@H](OC2C(O)C(C)O[C@H](OC(=O)[C@]34CCC(C)(C)C[C@H]3C3=CCC5[C@@]6(C)CC(O)C(O[C@@H]7OC(CO)C(O)[C@@H](O)[C@@H]7O)[C@@](C)(C(=O)O)C6CC[C@@]5(C)[C@]3(CO)CC4)C2O[C@H]2OC(C)[C@@H](O[C@@H]3OCC(O[C@@H]4OC(CO)C(O)[C@H](O)C4O)[C@@H](O)[C@@H]3O)[C@H](O)C2O)C(O)C(O)C1O` (stereo partly drawn) as the molecule, how does the Potency read?
**A.** inactive

**Q.** For `COc1ccc(SCc2cc(=O)c3ccc(C)c(C)c3[nH]2)cc1`, which Potency is on record?
**A.** inactive

**Q.** With `COc1ccc(CNC(=O)CN2C(=O)c3ccccc3S2(=O)=O)cc1` as the molecule, how does the Potency read?
**A.** inactive

**Q.** For `O=C1CSc2ccc(S(=O)(=O)NCc3ccccc3)cc2N1`, which Potency is on record?
**A.** inactive

**Q.** For `NS(=O)(=O)c1ccc(CCNS(=O)(=O)c2cccc3cccnc23)cc1`, which Potency is on record?
**A.** inactive

**Q.** With `COc1ccc(OC)c(-n2nnc3c(sc4nc(C)c(Br)c(C)c43)c2=O)c1` as the molecule, how does the Potency read?
**A.** inactive

**Q.** With `Cc1ccc(C)c(NC(=O)C(OC(=O)c2ccc(C)s2)c2ccccc2)c1` (stereo not drawn) as the molecule, how does the Potency read?
**A.** inactive

**Q.** For `CC(Oc1ccc(Cl)cc1)C(=O)Nc1ncccn1` (stereo not drawn), which Potency is on record?
**A.** inactive

**Q.** With `CCn1c(SCC(=O)c2ccc(Cl)s2)nnc1-c1cccs1` as the molecule, how does the Potency read?
**A.** inactive

**Q.** For `CCOC(=O)C1CCN(C(=O)c2ccc3c(=O)n4nc(Nc5ccccc5CC)sc4nc3c2)CC1`, which Potency is on record?
**A.** 13 µM (active)

**Q.** Which Potency does the source give for `Cc1ccc(S(=O)(=O)N2CCC(C)CC2)cc1C(=O)NCc1ccccn1` here?
**A.** inactive

**Q.** Which Potency does the source give for `CCN1C[C@@H]2[C@@H]3C(=O)N(C)C(=O)[C@@H]3[C@](C)(C1=O)N2C(=O)c1ccccc1` here?
**A.** inactive

**Q.** For `N#CC(Cc1cc2ccccc2n1S(=O)(=O)c1ccccc1)OCc1ccccc1` (stereo not drawn), which Potency is on record?
**A.** inactive

**Q.** For `Cc1ccc(N(C(=O)Cc2cccs2)C(C(=O)NCC2CCCO2)c2ccncc2)cc1` (stereo not drawn), which Potency is on record?
**A.** inactive

**Q.** For `Cn1cnc([N+](=O)[O-])c1Nc1ccccc1O`, which Potency is on record?
**A.** inactive

**Q.** With `COc1ccnc2c1c(=O)n(Cc1cccc(F)c1)c(=O)n2C` as the molecule, how does the Potency read?
**A.** inactive

**Q.** Which Potency does the source give for `COc1cc(OC)c(OC)cc1/C=N/Nc1ncnc2c1[nH]c1ccc(C)cc12` here?
**A.** inactive

**Q.** For `COC(=O)C1CCCCN1C(=O)c1ccc(OC2CCN(C(C)=O)CC2)c(OC)c1` (stereo not drawn), which Potency is on record?
**A.** inactive

**Q.** With `CCOc1ccc(NC(=O)CC(Cc2ccc(Cl)cc2)C(=O)O)cc1` (stereo not drawn) as the molecule, how does the Potency read?
**A.** inactive

**Q.** With `COc1cccc(CNC(=O)C2CCCN(S(=O)(=O)N3CC(C)CC(C)C3)C2)c1` (stereo not drawn) as the molecule, how does the Potency read?
**A.** inactive

**Q.** With `Cc1ccc2oc(=O)ccc2c1` as the molecule, how does the Potency read?
**A.** inactive

**Q.** For `COc1ccc(CN2CN(C(C)C)CSC2=S)cc1`, which Potency is on record?
**A.** 2.91 µM (active)

**Q.** For `CC(C)CN1CC(C)C(=O)N(c2ccccc2)C1=S` (stereo not drawn), which Potency is on record?
**A.** inactive

**Q.** Which Potency does the source give for `CC(NC(=O)Nc1ccccc1)C(c1cccs1)N1CCN(c2ccccc2)CC1` (stereo not drawn) here?
**A.** 13 µM (active)

**Q.** For `O=C1CCCCC1C(=O)c1ccccc1` (stereo not drawn), which Potency is on record?
**A.** inactive

**Q.** With `Cc1ccccc1CSc1nnc(-c2ccccc2)c(=O)[nH]1` as the molecule, how does the Potency read?
**A.** inactive

**Q.** For `COc1cnc(-c2ccccn2)nc1Oc1ccc(C(C)(C)C)cc1`, which Potency is on record?
**A.** 3.66 µM (active)

**Q.** For `O=C(Nc1ccc(C(=O)O)c(O)c1)c1ccccc1`, which Potency is on record?
**A.** inactive

**Q.** For `CC(=O)NCc1ccc(-c2csc(NC(=O)CCCc3nc4ccccc4c(=O)[nH]3)n2)cc1`, which Potency is on record?
**A.** inactive

**Q.** With `COc1ccc(CNC(=O)C(C)n2nc(C)c3c(C)n(-c4ccccc4)nc3c2=O)c(OC)c1` (stereo not drawn) as the molecule, how does the Potency read?
**A.** 16.4 µM (active)

**Q.** With `Cc1ccccc1NC(=O)c1ccccc1NS(=O)(=O)c1cccc2cccnc12` as the molecule, how does the Potency read?
**A.** inactive

**Q.** Which Potency does the source give for `Cc1ccc(-c2nc(CS(=O)(=O)CC(=O)NCc3ccc4c(c3)OCO4)c(C)o2)cc1` here?
**A.** inactive

**Q.** For `Cc1ccccc1CSCCNC(=O)c1ccc(N(C)S(=O)(=O)c2ccccc2)cc1`, which Potency is on record?
**A.** 18.4 µM (active)

**Q.** For `CC1CCN(c2ccc(C(=O)Nc3nnc(C4CC4)s3)cc2[N+](=O)[O-])CC1`, which Potency is on record?
**A.** inactive

**Q.** With `COc1ccc(C(C#N)=C2C=CC(=NO)c3ccccc32)cc1` as the molecule, how does the Potency read?
**A.** 1.3 µM (active)

**Q.** For `C[C@H](NC(=O)C1CC(=O)N(c2ccc3c(c2)OCCO3)C1)C(=O)N1CCC(C(=O)O)CC1` (stereo partly drawn), which Potency is on record?
**A.** inactive

**Q.** For `CN(CCc1ccccc1)c1ccc([N+](=O)[O-])cn1`, which Potency is on record?
**A.** inactive

**Q.** Which Potency does the source give for `COc1ccc(C(=O)CN(C(=O)c2ccc(Cl)cc2)N2C(=O)c3ccccc3C2=O)cc1` here?
**A.** inactive

**Q.** For `O=C(NC1CCCC1)C(c1ccc(Cl)cc1)N(C(=O)c1csnn1)C1CC1` (stereo not drawn), which Potency is on record?
**A.** inactive

**Q.** Which Potency does the source give for `CC(Oc1ccc(F)cc1)C(=O)Nc1cc(S(=O)(=O)N2CCOCC2)ccc1N1CCN(C)CC1` (stereo not drawn) here?
**A.** inactive

**Q.** Which Potency does the source give for `CCOC(=O)c1c(NC(=S)NC(=O)/C=C/c2cccs2)sc(C)c1C` here?
**A.** 20.6 µM (active)

**Q.** Which Potency does the source give for `CCOC(=O)Nc1ccccc1N1C(=O)c2ccccc2C1=O` here?
**A.** inactive

**Q.** Which Potency does the source give for `COc1ccc(/C=C(/CC(=O)Nc2ccc(C)cc2)c2nc3ccccc3s2)cc1` here?
**A.** inactive

**Q.** With `Cc1ccccc1N1CC(C(=O)Nc2nnc(SCCC3OCCO3)s2)CC1=O` (stereo not drawn) as the molecule, how does the Potency read?
**A.** inactive

**Q.** Which Potency does the source give for `N#C/C(=C/c1ccc(Cl)cc1)NC(=O)c1ccccc1` here?
**A.** inactive

**Q.** Which Potency does the source give for `CCOc1ccc(C(C)C)cc1S(=O)(=O)n1nc(C)cc1C` here?
**A.** 16.4 µM (active)

**Q.** With `Cn1c(=O)c(=O)n(C)c2cc(S(=O)(=O)CCC(=O)N3CCCCC3)ccc21` as the molecule, how does the Potency read?
**A.** inactive

**Q.** For `COc1cc2ccc(C(C)=O)c(O)c2cc1OC`, which Potency is on record?
**A.** inactive

**Q.** With `Cc1ccc(NC(=O)c2oc3ccccc3c2NC(=O)Cc2cccs2)cc1` as the molecule, how does the Potency read?
**A.** inactive

**Q.** Which Potency does the source give for `Cc1ccc(N(C(=O)c2snc(C(N)=O)c2N)C(C(=O)NCC2CCCO2)c2c[nH]c3ccccc23)cc1` (stereo not drawn) here?
**A.** 4.61 µM (active)

**Q.** With `O=C(NCCN1CCOCC1)c1cccc(S(=O)(=O)Nc2ccc(F)cc2)c1` as the molecule, how does the Potency read?
**A.** inactive

**Q.** For `O=C(O)Cc1ccc(NC(=O)Nc2cccc3ccccc23)cc1`, which Potency is on record?
**A.** inactive

**Q.** With `CCCCCc1ccc(-c2ccc(C(=O)O)cc2)nc1` as the molecule, how does the Potency read?
**A.** inactive
